A selection: hits, their analogues and other compounds. The true share with any hit is near 3.9%.
BoNT-F LC inh – blocks Botulinum neurotoxin F light chain protease; Multiplex microsphere protease cleavage assay, flow cytometry; inhibition, % at 10 µM; 360,000 compounds, 0.22% hits; in the data active = inhibition above about 35%, passing the limit was not always enough; inconclusive = no clear call, values can overlap the other calls; note: plate controls were buffer without enzyme for full effect and enzyme alone for no effect
Autofluor counter – compound fluorescence in toxin protease inhibitor counterscreen; compound autofluorescence counterscreen, microsphere flow cytometry; hits give high values; fluorescence intensity (no concentration beside the values); 360,000 compounds, 3.1% hits; in the data active = fluorescence intensity above about 16000; inconclusive = no clear call, values can overlap the other calls
MazEF act – increases E. coli MazEF RNase cleavage of RNA; activation, % at 20 µM; P0AE70; 350,000 compounds, 0.32% hits; FAM/BHQ RNA-DNA oligo cleavage fluorescence, 5 h; in the data active = activation above about 50%
Target sequence (P0AE70 whole entry, looked up): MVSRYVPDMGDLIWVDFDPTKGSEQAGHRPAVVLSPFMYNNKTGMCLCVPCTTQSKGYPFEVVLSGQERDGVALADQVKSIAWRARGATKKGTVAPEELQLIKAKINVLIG
Anthrax LF inh2 – blocks Bacillus anthracis lethal factor protease; P15917; multiplex microsphere protease cleavage assay, LF; inhibition, % at 10 µM; 360,000 compounds, 0.12% hits; AID 588501; note: plate controls were buffer without enzyme for full effect and enzyme alone for no effect
Vc quorum ag – inducers of Vibrio cholerae quorum light production without autoinducers; V. cholerae BH1578 lux reporter, luminescence, 6 h; activation, % at 18.7 µM; 350,000 compounds, 0.16% hits; in the data active = activation mostly above about 9.7%, no sharp cut-off; inconclusive = no clear call, values can overlap the other calls; inactive = mostly below about 3.7%
BoNT A protease – BoNT A light chain protease inhibition; multiplex microsphere protease substrate cleavage, flow cytometry; inhibition, % at 10 µM; 360,000 compounds, 0.17% hits; note: plate controls were buffer without enzyme for full effect and enzyme alone for no effect
An asterisk follows results filed as active; i = inactive; ? = inconclusive; . = not tested or not shown. Cut-off read from the data, not from the text of the source, unless noted: active = inhibition above about 30%; inconclusive = no clear call, values can overlap the other calls; inactive = below that.

SMILES	BoNT-F LC inh	Autofluor counter	MazEF act	Anthrax LF inh2	Vc quorum ag	BoNT A protease
CC(C)(C)NC(=O)CSc1n[nH]c(=O)n1-c1ccccc1	-2.4	20863*	-0.6	-3.3	0.7	-1.5
CCN(C[C@H]1N[C@@](C)(C(=O)OC)[C@H]2C(=O)N(C)C(=O)[C@@H]12)C(=O)Nc1ccccc1	-5.3	3433	0.9	-11.3	-11.9	-0.3
COc1ccc(-c2cnn3c4c(c(C)nc23)CCN4C2CCCC2)cc1OC	-4.1	17372*	-4.5	-1.8	i	-2.4
CCOC(=O)c1c(N)sc2c(O)c(Br)ccc12	-1.9	20732*	-4.6	-1.7	-0.4	-0.4
C(=C\c1ccccc1)/CN1CCN(C(c2nnnn2Cc2ccccc2)C2CC2)CC1 (stereo not given)	4.5	5652	.	6.3	.	0.4
O=C(Nc1ccc(C(F)(F)F)cc1)c1cccnc1N1CCOCC1	5.0	21885*	9.4	1.6	i	?
COC(=O)c1ccc2c(c1)c(-c1ccccc1)c(-c1ccccc1)n2C	-10.0	3921	-4.5	-6.6	i	-0.9
O=C(c1ccc2c(c1)OCCCO2)c1cccs1	-4.3	22559*	3.3	-1.0	i	?
Cn1c(N)c(C(=O)Nc2ccccc2F)sc1=S	30.7	2914	1.0	20.9	-0.8	1.5
Cc1nnc(SCC(=O)NNC(=O)COc2ccc(Cl)cc2)n1C	3.9	4514	0.0	1.5	-0.2	-0.5
O=C(Nc1cc(Cl)cc(Cl)c1)Nc1cnccn1	4.7	5347	-57.0	0.3	i	0.2
Cc1cc(C)cc(CC(=O)N2CCC2(C)C(=O)NS(=O)(=O)c2cccc(F)c2)c1 (stereo not given)	1.4	3805	.	-2.1	-0.3	-0.6
COc1ccc(NC(=O)CN(C)C(=O)C23CC4CC(CC(C4)C2)C3)cc1	2.8	6025	3.0	-1.2	-0.5	-1.0
Nc1c(C(=O)NC23CC4CC(CC(C4)C2)C3)sc2nc3c(c(C(F)(F)F)c12)CCC3	-2.7	24363*	-0.2	-1.6	i	?
COc1ccc(OC(=O)CN2C(=O)C3C4CCC(C4)C3C2=O)cc1 (stereo not given)	-6.2	2054	8.9	1.6	-0.5	0.6
Cc1ccc2nc(C(F)(F)F)c(C#N)c(N)c2c1	-0.1	23566*	3.8	-0.7	i	?
Cc1ccc(Cn2nnc(C(=O)Nc3cccc(C)c3C)c2N)cc1	2.2	19408*	0.1	1.0	i	?
COc1ccc(CC(=O)NNC(=O)c2ccco2)cc1OC	-21.1	3043	0.6	18.3	-0.2	-2.7
CCN(CC)S(=O)(=O)c1ccc(S(=O)(=O)N(CC(=O)Nc2ccccc2)Cc2ccco2)cc1	2.8	22492*	4.9	-0.2	0.2	3.8
Cc1noc(C)c1NC(=O)N(C)C[C@H]1Oc2c(NC(=O)C3CCCCC3)cccc2C(=O)N([C@H](C)CO)C[C@@H]1C	-9.6	2968	12.6	-5.4	5.8	-0.6
O=C(O)c1ccc(Cl)c(NC(=O)C2CCCN2S(=O)(=O)c2cccc3nsnc23)c1 (stereo not given)	-0.2	20420*	-1.8	-3.0	i	-0.4
CCN(CC)S(=O)(=O)c1ccc2oc(C(=O)NCCCN3CCOCC3)c(C)c2c1	0.4	6557	-7.3	-3.4	0.9	1.4
Nc1ccc(C(O)(C(F)(F)F)C(F)(F)F)cc1	-0.1	16402*	4.3	0.4	i	-0.2
O=C(CSc1nnc2n1CCCN2C(=S)Nc1ccc(Cl)cc1)c1ccccc1	6.3	20424*	-19.6	0.0	i	3.8
Cc1nn(C2CCOC(C)(C)C2)c2c1C(c1ccc(OC(C)C)cc1)SCC(=O)N2 (stereo not given)	-1.5	21930*	-7.2	0.0	i	0.0
SMILES	BoNT-F LC inh	Autofluor counter	MazEF act	Anthrax LF inh2	Vc quorum ag	BoNT A protease
COc1ccc(NC(=O)C2CCN(C(=O)NCc3ccccc3)CC2)cc1	2.3	16148*	10.9	-1.9	-12.5	0.8
CCc1c(C)sc(NC(=O)CSc2nc3c(c(C(F)(F)F)n2)CCc2ccccc2-3)c1C#N	-3.2	21133*	-2.9	-0.8	-0.2	-3.7
CC1Oc2ccccc2N(CC(=O)N2CCCc3ccccc32)C1=O (stereo not given)	12.7	18633*	-12.3	-16.5	-0.2	11.4
COc1cc(CN(C)Cc2cc(=O)oc3cc(C)c(Cl)cc23)ccc1OC(F)F	-9.6	3927	0.7	5.3	-9.4	0.3
COc1ccc2c(c1)[nH]c1c(=O)n(CC3CCCO3)cnc12 (stereo not given)	-2.5	17272*	-5.2	-2.4	-1.0	-1.9
O=C(c1ccco1)N1CCN(Cc2nc3ccccc3c(=O)n2-c2ccc(F)cc2)CC1	-1.1	22917*	8.4	-8.8	-0.2	1.0
O=C(c1cccnc1Cl)N1CCOCC1	-1.1	4160	6.8	-4.6	i	0.1
O=C(NCc1ccccc1)NC1(C(=O)Nc2ccc3c(c2)OCCO3)CCCCC1	6.0	22030*	7.0	-0.2	i	2.8
O=C(O)c1cn(-c2ccccc2)nc1-c1cccnc1	-0.7	20326*	5.4	0.5	i	1.2
O=C(N[C@H](CO)Cc1ccccc1)[C@H]1O[C@@H](n2ccc(=O)[nH]c2=O)[C@H](O)[C@@H]1O	7.4	4236	.	7.5	.	0.1
CCCn1c(SCC(=O)N2c3ccccc3Sc3ccccc32)nc2c1c(=O)n(C)c(=O)n2C	-2.1	5770	-6.1	0.9	i	0.1
COc1ccc(C(=O)N2CCCC2)cc1S(=O)(=O)N1CCOCC1	-2.4	20709*	-0.1	2.2	i	0.3
COc1cccc(-c2nnc(SCC(=O)Nc3cc(C)on3)n2C)c1	5.3	5759	1.4	-6.2	-4.2	1.4
NC(=O)COC(=O)CNC(=O)c1sc2ccccc2c1Cl	-0.2	4119	-2.9	-2.9	i	-0.4
COc1cc2[nH]c(=O)n(CCCCCC(=O)N3CCN(c4ccccc4)CC3)c(=O)c2cc1OC	8.7	19560*	0.7	-1.5	i	5.6
COc1ccc(-c2cc(NC(C)=O)c3ncc(-c4ccc(F)cc4)n3c2)cc1OC	-4.5	3639	.	-3.3	0.6	0.2
Cc1cccc(N(C(=O)CS(=O)CC(=O)Nc2ccc3c(c2)OCO3)C(C)C(=O)NC2CCCC2)c1C (stereo not given)	-5.0	4363	6.2	-7.7	-0.5	-0.7
COc1cccc(NC(=O)CSc2nc3c(sc4ccccc43)c(=O)n2CCCN2CCCC2)c1	-2.1	5594	-42.6	-0.1	-0.2	-1.4
c1ccc2c(C[C@@H]3CNCCN3CCC34CC5CC(CC(C5)C3)C4)cccc2c1	-40.9	4763	22.9	-8.7	-0.2	0.5
CCS(=O)(=O)n1nc(-c2ccc(Cl)cc2)nc1SC	-2.1	22674*	-2.9	-4.1	i	-0.7
CC(Sc1nnc(-c2ccccc2)c(-c2ccccc2)n1)C(=O)NCC1CCCO1 (stereo not given)	2.0	2994	-10.5	-6.2	-0.8	-0.1
CCOC(=O)CNC(=O)c1sc2ncnc(N3CCc4ccccc4C3)c2c1C	11.0	19828*	0.6	5.4	i	6.7
CCCCCCn1c(CN2CCN(Cc3ccccc3)CC2)nc2c1c(=O)n(C)c(=O)n2C	-3.2	20131*	-6.3	-0.7	i	-0.9

High-throughput results (PubChem)
